Data published in PubChem BioAssay (Tox21).
Where “and” joins values, the source holds several entries; their conditions need not be identical. Identical values can stand only once. Records with an inconclusive call do not appear. Entries that show only a call come without a potency. A structure can be active in one record and inactive in another. Calls of active or inactive are those of the source. Unless noted, calls follow the shape of the dose curve; as a rule, active = well fitted curve in the direction sought with a large enough effect in the repeat runs; inconclusive = weak or mixed curves; inactive = no such curve, though single readings can be large; an effect the other way counts as inactive or inconclusive.

How the values were obtained:
[1] = qHTS assay to identify small molecule antagonists of the glucocorticoid receptor (GR) signaling pathway - cell viability counter screen (AID 720693); also: nearly all actives have a fitted effect of over 55% in size
[2] = qHTS assay for identifying genotoxic compounds that show differential cytotoxicity against isogenic chicken DT40 cell lines with known DNA damage response pathways - Rev3 mutant cell line (AID 743014); also: nearly all actives have a fitted effect of over 55% in size; also: potency is read from the fitted curve at half-maximal effect
[3] = qHTS assay for identifying genotoxic compounds that show differential cytotoxicity against isogenic chicken DT40 cell lines with known DNA damage response pathways - Rad54/Ku70 mutant cell line (AID 743015); also: nearly all actives have a fitted effect of over 60% in size; also: potency is read from the fitted curve at half-maximal effect
[4] = qHTS assay to identify small molecule antagonists of the androgen receptor (AR) signaling pathway - cell viability counter screen (AID 743033; also: nearly all actives have a fitted effect of over 45% in size)
[5] = qHTS assay to identify small molecule antagonists of the androgen receptor (AR) signaling pathway using the MDA cell line - cell viability counter screen (AID 743041; also: nearly all actives have a fitted effect of over 45% in size)
How it was run: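 qHTS viability read-out; MDA-kb2 AR-luc; R1881-stimulated; 16 h exposure at 37C, 0% CO2; CellTiter-Fluor, 30 min; fluorescence intensity.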

[6] = qHTS assay to identify small molecule antagonists of the thyroid receptor (TR) signaling pathway - cell viability counter screen (AID 743064); also: nearly all actives have a fitted effect of over 50% in size
How it was run: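 GH3.TRE-Luc rat pituitary cells dosed after 4 hr plating, co-stimulated with T3 at 1 nM final, incubated 23.5 h at 37 C. Viability measured in the same wells by CellTiter-Fluor fluorescence after 30 min further at 37 C.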

[7] = qHTS assay to identify small molecule antagonists of the thyroid receptor (TR) signaling pathway (AID 743065); also: nearly all actives have a fitted effect of over 55% in size; also: potency is read from the fitted curve at half-maximal effect
How it was run: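 GH3.TRE-Luc rat pituitary cells carrying two TR response elements driving luciferase were plated for 4 h, given compound plus 1 nM T3 (final), and incubated 23.5 h at 37 C. ONE-Glo luminescence measured reporter inhibition; CellTiter-Fluor fluorescence tracked cytotoxicity.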

[8] = system: thyroid hormone receptor (rat, GH3 cells); experiment: qHTS assay to identify small molecule agonists of the thyroid receptor (TR) signaling pathway (AID 743066; calls by dose curve)
[9] = target: Estrogen receptor (Homo sapiens) (UniProt P03372); experiment: qHTS assay to identify small molecule antagonists of the estrogen receptor alpha (ER-alpha) signaling pathway (AID 743069; active = well fitted curve in the direction sought with a large enough effect in the signal ratio in the repeat runs, not every such curve was filed as active; the % refers to the signal ratio)
Estrogen receptor (Homo sapiens), sequence (P03372 whole entry, looked up): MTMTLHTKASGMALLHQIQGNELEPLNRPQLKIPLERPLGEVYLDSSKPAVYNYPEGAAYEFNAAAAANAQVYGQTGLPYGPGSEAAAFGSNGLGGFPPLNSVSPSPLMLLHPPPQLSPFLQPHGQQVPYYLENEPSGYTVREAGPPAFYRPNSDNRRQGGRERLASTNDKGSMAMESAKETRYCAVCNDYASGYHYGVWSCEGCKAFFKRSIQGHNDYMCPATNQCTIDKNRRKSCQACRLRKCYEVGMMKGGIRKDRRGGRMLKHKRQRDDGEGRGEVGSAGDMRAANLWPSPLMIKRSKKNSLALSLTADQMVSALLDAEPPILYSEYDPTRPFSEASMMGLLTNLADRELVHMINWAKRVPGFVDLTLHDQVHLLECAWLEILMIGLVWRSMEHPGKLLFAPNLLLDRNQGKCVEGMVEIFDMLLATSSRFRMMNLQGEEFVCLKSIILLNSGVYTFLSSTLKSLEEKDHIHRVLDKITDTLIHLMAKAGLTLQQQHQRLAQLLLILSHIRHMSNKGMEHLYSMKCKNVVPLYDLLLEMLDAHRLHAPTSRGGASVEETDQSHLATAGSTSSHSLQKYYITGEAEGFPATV
How it was run: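 Screening used a UAS-driven beta-lactamase reporter integrated into HEK293 cells expressing ER-alpha, stimulated with 17beta-estradiol alongside test compounds over 18 hr at 37C; signal came from LiveBLAzer B/G FRET fluorescence.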

[10] = qHTS assay to identify small molecule antagonists of the estrogen receptor alpha (ER-alpha) signaling pathway - cell viability counter screen (AID 743074; calls by dose curve; also: nearly all actives have a fitted effect of over 45% in size)
[11] = target: Estrogen receptor (Homo sapiens) (UniProt P03372); experiment: qHTS assay to identify small molecule agonists of the estrogen receptor alpha (ER-alpha) signaling pathway (AID 743075; calls by dose curve; also: potency is read from the fitted curve at half-maximal effect)
[12] = target: Estrogen receptor (Homo sapiens) (UniProt P03372); experiment: qHTS assay to identify small molecule agonists of the estrogen receptor alpha (ER-alpha) signaling pathway using the BG1 cell line (AID 743079); also: nearly all actives have a fitted effect of over 20% in size; also: potency is read from the fitted curve at half-maximal effect
[13] = qHTS assay to identify small molecule antagonists of the estrogen receptor alpha (ER-alpha) signaling pathway using the BG1 cell line (AID 743080; calls by dose curve; also: nearly all actives have a fitted effect of over 25% in size; also: potency is read from the fitted curve at half-maximal effect)
How it was run: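 Antagonist mode: compounds in DMSO were pinned onto BG1-Luc-4E2 cells alongside 17beta-estradiol agonist, incubated 21.5 h, and ERE-driven luciferase measured with ONE-Glo. Cytotoxicity was multiplexed using CellTiter-Fluor fluorescence.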

[14] = qHTS assay to identify small molecule antagonists of the estrogen receptor alpha (ER-alpha) signaling pathway using the BG1 cell line - cell viability counter screen (AID 743081);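 also: compound given together with 17beta-estradiol as the ER stimulus; series mostly up to about 70 µM; nearly all actives have a fitted effect of over 45% in size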
Aromatase (Homo sapiens) = Aromatase (Homo sapiens) (UniProt P11511); experiment: qHTS assay to identify aromatase inhibitors (AID 743083); also: series mostly up to about 70 µM; nearly all actives have a fitted effect of over 55% in size
Aromatase (Homo sapiens), sequence (P11511 whole entry, looked up): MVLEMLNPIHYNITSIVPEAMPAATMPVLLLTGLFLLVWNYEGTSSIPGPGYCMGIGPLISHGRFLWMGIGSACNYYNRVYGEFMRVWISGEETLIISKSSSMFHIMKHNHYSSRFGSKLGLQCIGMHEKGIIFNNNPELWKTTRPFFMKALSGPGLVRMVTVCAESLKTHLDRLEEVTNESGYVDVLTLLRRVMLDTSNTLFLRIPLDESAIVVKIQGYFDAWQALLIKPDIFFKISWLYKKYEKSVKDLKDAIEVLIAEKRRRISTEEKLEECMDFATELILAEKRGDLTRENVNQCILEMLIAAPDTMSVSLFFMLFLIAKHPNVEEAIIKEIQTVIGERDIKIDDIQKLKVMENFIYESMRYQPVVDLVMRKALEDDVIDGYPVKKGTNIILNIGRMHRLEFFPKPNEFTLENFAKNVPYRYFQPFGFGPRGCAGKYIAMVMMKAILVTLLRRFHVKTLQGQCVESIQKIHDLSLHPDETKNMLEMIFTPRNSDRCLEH

SMILES | Potency [1] | Potency [2] | Potency [3] | outcome [4] | Potency [5] | Potency [6] | Potency [7] | outcome [8] | Potency [9] | outcome [10] | Potency [11] | Potency [12] | Potency [13] | Potency [14] | Potency (Aromatase (Homo sapiens))
CC(=O)/C=C/C1=C(C)CCCC1(C)C | inactive | inactive | inactive | inactive | inactive | inactive | inactive | inactive | inactive | inactive | inactive | inactive | inactive | inactive | inactive
O=c1cc[nH]c(=O)[nH]1 | inactive | inactive | inactive | inactive | inactive | inactive | inactive | inactive |  | inactive |  |  |  | inactive | 
CCCCOCCOCCSC#N | inactive | inactive | inactive | inactive | inactive | inactive |  |  |  | inactive |  |  |  | inactive | inactive
NC(N)=NC(N)=NCCc1ccccc1 | inactive | 29.8 µM (active) and 17.1 µM (active) and 27.3 µM (active) | 17.1 µM (active) [middle of 4 runs] | inactive |  | inactive | 60.8 µM (active) | inactive | inactive | inactive | inactive |  |  | inactive | inactive
N[C@@H](Cc1c[nH]c2ccccc12)C(=O)O | inactive | inactive | inactive | inactive | inactive | inactive | inactive | inactive |  | inactive |  |  |  | inactive | inactive
CC1=C(/C=C/C(C)=C/C=C/C(C)=C/C(=O)O)C(C)(C)CCC1 | inactive | 77 µM (active) and 61.1 µM (active) | 29.8 µM (active) and 61.2 µM (active) and 54.4 µM (active) | inactive | inactive | inactive |  |  |  | inactive |  |  | 335 nM (active) and 77 nM (active) | inactive | inactive
C1CNCCN1 | inactive | inactive and 62.9 µM (active) | inactive and 62.9 µM (active) | inactive | inactive | inactive | inactive | inactive | inactive | inactive | inactive | inactive and 68 µM (active) | inactive | inactive | inactive
CC(=O)OC/C=C(C)/C=C/C=C(C)/C=C/C1=C(C)CCCC1(C)C | inactive | inactive and 59.6 µM (active) and 54.5 µM (active) | 47.4 µM (active) and 30.6 µM (active) | inactive | inactive | inactive | inactive | inactive | inactive | inactive | inactive and 33.8 µM [activator] (active) | inactive | inactive | inactive | inactive
